Records with an inconclusive call do not appear. A call without a number means that no potency is given here. Unmarked numbers belong to inactive results. Calls of active or inactive are those of the source. Calls come from the whole dose curve; as a rule, active = well fitted cell-killing curve with a large enough effect; inconclusive = small, poorly fitted or top-dose-only effect; inactive = no such curve, though single readings can be large or run the other way.
Assay: qHTS of pediatric cancer cell lines to identify multiple opportunities for drug repurposing: Primary screen for SK-N-SH cells (AID 1347098); note: nearly all actives have a fitted effect of over 65% in size
Conditions: SK-N-SH viability, CellTiter-Glo luminescence, 48 h; series mostly up to 57 µM
Text: Drug repurposing or repositioning has been offered as a strategy for drug development in oncology programs. This approach has special potential for childhood cancers and other rare or orphan diseases, where the expected return on new drug development has been a disincentive to pharmaceuticals.
In this project we exploit the poly-pharmacology of drugs to discover new indications via phenotypic screening of a panel of 19 well-characterized cell lines derived from solid tumors seen in children and adolescents. The goal is to identify approved drugs with previously unrecognized anticancer properties that has the potential to reveal new mechanisms and biological processes involved in carcinogenesis or drug resistance. We employed a titration-based paradigm (quantitative high-throughput screening or qHTS), where all compounds were tested at multiple concentrations for their effect on cell viability. Concentration-response curves (CRCs) were derived directly from the primary screen, and both potency and efficacy values were used to identify compounds with robust bioactivity profiles. We screened the NIH Chemical Genomics Center (NCGC) Pharmaceutical Collection (NPC) and Mechanism Interrogation Plate (MIPE) small molecule collections of approved and investigational compounds against these cell lines; and measured metabolically active cells after 48 hours of compound treatment as a proxy for cell viability.
Assay Submitter: Nathalia J. Martinez, National Center for Advancing Translational Sciences, National Institutes of Health, Rockville, MD, USA; email: natalia.martinez@nih.gov
[1] Shen, M et al. Quantitative high-throughput phenotypic screening of pediatric cancer cell lines identifies multiple opportunities for drug repurposing. Oncotarget 2017 Dec 19;9(4):4758-4772. PMID 29435139.
The cells were obtained from University of North Carolina (UNC), Pediatric Preclinical Testing Program (PPT), and Coriell Institute (CI).
qHTS cell viability assay:
Cells were assayed in growth media at a density of 500-1,000 cells/well. Five microliters of cells were dispensed into 1,536-well, white, solid-bottom, TC-treated plates (Greiner Bio One) using a multidrop dispenser and incubated at 37 degrees C, 5% CO2, under a humidified atmosphere for 5 hours. Twenty-three nanoliters of compounds and controls (neutral control DMSO or positive control bortezomib at final concentration of 2.3 µM) were subsequently transferred by Kalypsys pintool. For primary screens, the MIPE collection was tested at 11-point dilutions (final concentrations range from 0.78 nM to 46 µM) and the NPC collection at 8-point dilutions (final concentrations range from 0.59 nM to 46 µM). Compounds tested in follow-up screens were assayed at 11-point dilutions. Cells were incubated for 48 hours, followed by addition of 3 µL of CellTiter-Glo (Promega). After a 15 min incubation at room temperature, samples were analyzed for luminescence intensity using a ViewLux High-throughput CCD imager equipped with clear filters.
Potency is the fitted concentration of half-maximal effect.

| SMILES | Potency | activity change, negative = cytotoxic |
| --- | --- | --- |
| Cc1c(C(N)=O)cc([N+](=O)[O-])cc1[N+](=O)[O-] | inactive |  |
| c1ccc(OCc2ccc(CCCN3CCOCC3)cc2)cc1 | inactive |  |
| C[C@@H]1CN(CCCn2c3ccccc3c3ccccc32)C[C@H](C)N1 | 9.7 µM (active) |  |
| CN(C)CCCOc1nn(Cc2ccccc2)c2ccccc12 | 15.4 µM (active) |  |
| C#C[C@]1(O)CC[C@H]2[C@@H]3CCC4=CC(=O)CC[C@@H]4[C@H]3CC[C@@]21C | inactive |  |
| CC(C)(C(=O)c1cccnc1)c1cccnc1 | inactive |  |
| CC(=O)N(O)CCCCCNC(=O)CCC(=O)N(O)CCCCCNC(=O)CCC(=O)N(O)CCCCCN | 5.45 µM (active) |  |
| CN(C)C(=S)SC(=S)N(C)C | 1.94 µM (active) |  |
| Nc1ccc(/C=C/c2ccc(N)cc2S(=O)(=O)O)c(S(=O)(=O)O)c1 |  | 12.2% [at 0.741 µM] |
| CN1CCC(=C2c3ccccc3Sc3ccccc32)CC1 | 19.4 µM (active) |  |
| Oc1c(I)cc(Cl)c2cccnc12 | 27.3 µM (active) |  |
| NC[C@H]1O[C@H](O[C@H]2[C@H](O[C@@H]3O[C@H](CO)[C@@H](O)[C@H]3O)C(O)[C@H](N)C[C@@H]2N)[C@H](N)[C@@H](O)[C@@H]1O (stereo not given in full) |  | 19.9% [at 11.4 µM] |
| COC(=O)[C@@H]1CC2=CC(=O)CC[C@]2(C)[C@@]23O[C@@H]2C[C@@]2(C)[C@@H](CC[C@@]24CCC(=O)O4)[C@H]13 | inactive |  |
| CC1(C)OC[C@@H](COC(=O)CCc2ccc(OC[C@@H](O)CNCCNC(=O)N3CCOCC3)cc2)O1 | inactive |  |
| Cc1ccc(C(=O)C(C)CN2CCCCC2)cc1 (stereo not given) | inactive |  |
| C/C=C/c1ccc(OC)cc1 | inactive |  |
| CCCCC1=NC2(CCCC2)C(=O)N1Cc1ccc(-c2ccccc2-c2nn[nH]n2)cc1 | inactive |  |
| CC1=C(C(=O)O)N2C(=O)[C@@H](NC(=O)[C@H](N)c3ccc(O)cc3)[C@H]2SC1 | inactive |  |
| C[C@]12CC[C@H]3[C@@H](CCC4=CC(=O)CC[C@@]43C)[C@@H]1CC[C@@H]2C(=O)CO | inactive |  |
| CC(=O)OCC(=O)[C@@]1(O)CC[C@H]2[C@@H]3CCC4=CC(=O)C=C[C@]4(C)[C@H]3[C@@H](O)C[C@@]21C | inactive |  |

| SMILES | Potency | activity change, negative = cytotoxic |
| --- | --- | --- |
| CC(C)n1nc(-c2cc3cc(O)ccc3[nH]2)c2c(N)ncnc21 | 12.2 µM (active) |  |
| CN=C(NC#N)Nc1ccc(C2=NNC(=O)CC2C)cc1 (stereo not given) | inactive |  |
| O=C1OC2(c3ccc(O)cc3Oc3cc(O)ccc32)c2ccccc21 | inactive |  |
| CC(C)NC[C@@H](O)COc1cccc2ccccc12 | inactive |  |
| COc1cc(C(=S)N2CCOCC2)cc(OC)c1OC | inactive |  |
| CNCC[C@@H](Oc1ccccc1C)c1ccccc1 | inactive |  |
| O=C1OC(c2ccc(O)cc2)(c2ccc(O)cc2)c2ccccc21 | inactive |  |
| COc1cc(/C=C/C(=O)O[C@H]2CC[C@]34C[C@]35CC[C@]3(C)[C@@H]([C@H](C)CCC=C(C)C)CC[C@@]3(C)[C@@H]5CC[C@H]4C2(C)C)ccc1O | inactive |  |
| COc1cc2c(cc1OC)[C@@H]1CC(=O)[C@@H](CC(C)C)CN1CC2 | inactive |  |
| Cc1c(N(C)CS(=O)(=O)O)c(=O)n(-c2ccccc2)n1C | inactive |  |
| Oc1ccc(Cl)c2cccnc12 | 8.64 µM (active) |  |
| CN=C(NC#N)NCCSCc1csc(N=C(N)N)n1 | inactive |  |
| CC1(C)O[C@@H]2C[C@H]3[C@@H]4C[C@H](F)C5=CC(=O)CC[C@]5(C)[C@H]4[C@@H](O)C[C@]3(C)[C@]2(C(=O)CO)O1 | inactive |  |
| Cc1cc2c(cc1CC(=O)c1sccc1S(=O)(=O)Nc1onc(C)c1Cl)OCO2 | inactive |  |
| COc1cccc(OC)c1C(=O)N[C@@H]1C(=O)N2[C@@H]1SC(C)(C)[C@@H]2C(=O)O | inactive |  |
| Cc1c(F)c(N2CCNC(C)C2)cc2c1c(=O)c(C(=O)O)cn2C1CC1 (stereo not given) | inactive |  |
| O=C(COc1ccc(Cl)cc1)N1CCN(Cc2ccc3c(c2)OCO3)CC1 | inactive |  |
| c1ccc(CNCCNCc2ccccc2)cc1 | inactive |  |
| O=C(O)CCCCC(=O)O | inactive |  |
| CCCCCCCCCCCCCCNCCO | inactive |  |
